{
  "source": "PubChem BioAssay AID2685",
  "about": "(National Center for Advancing Translational Sciences (NCATS), 2010)",
  "note": "About 2,100 (0.66%) of roughly 320,000 compounds were called active. Another 53% or so got no clear call; they are omitted. This is one part of a sample in which actives are shown more often than they occur. The call rests on the fitted dose curve; in most records, active means well fitted inhibition curve with a large enough effect in the signal ratio, with a control signal flat (not every such curve was filed as active); inconclusive means small, poorly fitted or top-dose-only effect, or effect the other way, or a change in a side signal; inactive means flat fitted curve, though single readings scatter; the % refers to the signal ratio. Potency means the concentration at half of the fitted maximal effect.",
  "data": [
    {"experiment": "qHTS Assay for Lipid Storage Modulators in Drosophila S3 Cells;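 on cell number change: cells counted by Cell Tracker Red CMTPX staining in the red channel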; on lipid storage change, negative = inhibition: on the % scale 0 is the no-effect control and ±100 the full control effect", "conditions": "BODIPY lipid droplet fluorescence, 18-24 h, cells fed with added oleic acid; cell number change: measured here: cell count max response; series mostly up to 46.1 µM; lipid storage change, negative = inhibition: at the top concentration", "from_the_text": "NIH Molecular Libraries Probe Production Centers Network [MLPCN] NIH Chemical Genomics Center [NCGC] MLPCN Grant: 1 R03 MH085686-01 Assay Submitter (PI): Beller, Mathias; Max-Planck-Institut fur Biophysikalische Chemie NCGC Assay Overview: Storing lipids as a reservoir for energy or the anabolism of elementary metabolites is a common feature of probably all cells and is conserved from bacteria to humans. The universal cellular lipid storage organelle is the so-called lipid storage droplet (LD). Although ubiquitous, LDs share a simple structure composed of a hydrophobic core that harbors the storage lipids, which is shielded by a droplet-specific phospholipid monolayer to which proteins are attached. The current model of LD biogenesis involves an incorporation of the lipid core into the membrane leaflets of the endoplasmic reticulum (ER) followed by a subsequent budding-like maturation of a LD, which ultimately pinches off. Once released, LD volume can increase by localized lipogenesis or fusion of existing droplet. Storage lipids are re-mobilized enzymatically by lipase activity. Lipase regulation in the adipocyte is heavily studied and involves multiple components including catecholamine signaling, the LD-associated proteins Perilipin and comparative gene identification (CGI-58) and at least two lipases named hormone sensitive lipase (HSL) and adipocyte triglyceride lipase (ATGL). LD regulation outside of the adipocyte is poorly understood and only few components are known. However, there is an urgent need to learn more about ectopic fat depots as mislocalized storage of lipids, for example in the liver or muscle, is an eminent health problem associated with insulin resistance or the metabolic syndrome. We developed a laser-scanning cytometer assay to enable 1,536-well screening and combined the results of the small molecules screen with an RNAi database based on lipid storage.\nTriacsin C (Sigma-Aldrich T-4540), an inhibitor of long-chain fatty acyl CoA synthetase that blocks synthesis of triglycerides, was used as a positive control for lipid under-storage. A total of 23 nL of compound solution of different concentrations were transferred to the assay plates using a Kalypsys pin tool equipped with a 1,536-pin array containing 10-nL slotted pins (FP1S10, 0.457-mm diameter, 50.8 mm long; V&P Scientific). One microliter of oleic acid (400 uM) was added, and the plate was lidded with stainless steel rubber gasket lined lids containing pinholes. […] Fluorescence was detected by excitation of the fluorophores with a 488-nm laser on an Acumen Explorer (TTP Lab Tech). The total intensity in channel 2 (500-530 nm) reflected lipid droplet accumulation. Cells were detected using channel 3 (575-640 nm) with 5-um width and 100-um depth filters. The ratio of the number of objects in PMT channel 2 over the number of objects in PMT channel 3 was also calculated. Percent activity was computed relative to an internal control (100% inhibited lipid droplet deposition due to the presence of 20 uM Triacsin C), which was added to 32 wells/plate.", "units": {"cell number change": "%"}, "values": [
      {"molecule": "COc1ccc(C(=O)NCc2nnc(SCC(=O)N3CCCC3)o2)cc1", "outcome": "inactive"},
      {"molecule": "COc1ccc(OCCCC(=O)Nc2cccc([N+](=O)[O-])c2)cc1", "lipid storage change, negative = inhibition": "-0.331% (inactive)", "cell number change": 10.1},
      {"molecule": "CSc1ccc(CN2CCCC(N3CCN(c4ccccc4)CC3)C2)cc1", "note": "(configuration not stated)", "outcome": "inactive", "cell number change": -9.94},
      {"molecule": "CC(C)=C1C2CCC1C(C(=O)NCCc1ccccc1)C2C(=O)O", "note": "(configuration not stated)", "lipid storage change, negative = inhibition": "5.32% (inactive)", "cell number change": 6.84},
      {"molecule": "O=C(O)CCCN=C1NC2(CCCC2)Cc2ccccc21", "outcome": "inactive", "cell number change": 11.6},
      {"molecule": "CC(C)c1nc2sc3c(=O)[nH]c(=S)[nH]c3c2c2c1CCC2", "Potency": "20.6 µM (active)", "cell number change": 5.1},
      {"molecule": "O=C(NCc1ccco1)C1CCCN1C(=O)Nc1ccc(Br)cc1", "note": "(configuration not stated)", "Potency": "7.31 µM (active)", "cell number change": 13.3},
      {"molecule": "O=S(=O)(c1ccc2c(c1)N(Cc1ccc(Cl)cc1)C1CCCN21)N1CCOCC1", "note": "(configuration not stated)", "lipid storage change, negative = inhibition": "7.79% (inactive)", "cell number change": -5.65},
      {"molecule": "COc1cc(CO)c(Br)cc1OCC(=O)Nc1ccccc1C", "lipid storage change, negative = inhibition": "-9.12% (inactive)", "cell number change": -15.6},
      {"molecule": "COc1ccc(N2C(=O)Cc3ccccc3C2=O)cc1", "lipid storage change, negative = inhibition": "7.06% (inactive)", "cell number change": 10.9},
      {"molecule": "Cc1cc(C)nc(SCc2ccc([N+](=O)[O-])cc2)n1", "lipid storage change, negative = inhibition": "-12.6% (inactive)", "cell number change": -8.5},
      {"molecule": "C[n+]1ccc(/C=C/c2c[nH]c3ccccc23)cc1", "Potency": "4.11 µM (active)", "cell number change": 5.59},
      {"molecule": "O=C(CSc1ccccc1)Nc1nnc(C2CC2)s1", "lipid storage change, negative = inhibition": "-5.17% (inactive)", "cell number change": 6.15},
      {"molecule": "CCOC(=O)C1(CC2CC2)CCN(C(=O)c2cccnc2C)CC1", "lipid storage change, negative = inhibition": "6.98% (inactive)", "cell number change": 26},
      {"molecule": "COc1ccccc1NC(=O)C(C)NS(=O)(=O)c1ccc(Cl)cc1", "note": "(configuration not stated)", "Potency": "6.51 µM (active)", "cell number change": 10.9},
      {"molecule": "CN(C)c1c2ccccc2nc2c(F)c(F)c(F)c(F)c12", "outcome": "inactive", "cell number change": -0.117},
      {"molecule": "CCN1CCN(S(=O)(=O)c2ccc(Cl)c(C(=O)N(C)C(c3ccccc3)c3ccccc3)c2)CC1", "lipid storage change, negative = inhibition": "17.2% (inactive)"},
      {"molecule": "O=C1C2C(C(=O)N1CCc1ccccc1)C1C=CC2C12CC2", "note": "(configuration not stated)", "Potency": "23.1 µM (active)", "cell number change": -11.6},
      {"molecule": "O=C1CCCc2c1cc(C(=O)NCc1ccco1)c(=O)n2-c1ccccc1", "lipid storage change, negative = inhibition": "12.5% (inactive)", "cell number change": 1.19},
      {"molecule": "Cc1nc2c(sc(=S)n2Cc2ccco2)c(=O)n1CC(=O)Nc1ccc(F)cc1", "Potency": "16.4 µM (active)", "cell number change": 20.2},
      {"molecule": "COc1ccc(CCNC(=O)COC(=O)c2cnc(C)cn2)cc1OC", "outcome": "inactive", "cell number change": 5.11},
      {"molecule": "Nc1c(C(=O)Nc2ccc(S(=O)(=O)N3CCCC3)cc2)sc2nc3cc4c(cc3cc12)CCC4", "lipid storage change, negative = inhibition": "-10.7% (inactive)", "cell number change": 6.36},
      {"molecule": "COCCn1c(SCC(=O)NCCc2ccc(OC)c(OC)c2)nc2c([nH]c3ccccc32)c1=O", "lipid storage change, negative = inhibition": "5.55% (inactive)", "cell number change": 5.96},
      {"molecule": "CCOC(=O)c1c(S(=O)(=O)NCC(=O)Nc2ccc(OC)cc2)c(C)n(C)c1C", "lipid storage change, negative = inhibition": "23.4% (inactive)"},
      {"molecule": "O=C(/C=C/c1cccc([N+](=O)[O-])c1)N1CCN(c2ccc(F)cc2)CC1", "Potency": "20.6 µM (active)", "cell number change": 2.7},
      {"molecule": "COc1ccccc1CNC(=O)COc1cc2c(c3oc(=O)cc(C)c13)CCC(C)(C)O2", "lipid storage change, negative = inhibition": "-25.6% (inactive)", "cell number change": 5.31},
      {"molecule": "O=C(NCc1nnc(SCC(=O)N2CCc3ccccc32)o1)c1cccs1", "lipid storage change, negative = inhibition": "2.4% (inactive)", "cell number change": -1.06},
      {"molecule": "CN(CCCC1CCCC1)C(=O)c1cc(COc2ccc(F)cc2F)on1", "lipid storage change, negative = inhibition": "-23.9% (inactive)", "cell number change": 15.8},
      {"molecule": "COc1ccc(CC(=O)NC2CCN(Cc3nnnn3C(C)(C)C)CC2)cc1OC", "Potency": "2.59 µM (active)", "cell number change": -1.5},
      {"molecule": "NC(=NC(=O)c1ccc(OCC(F)(F)F)nc1)c1ccc(Cl)cc1", "lipid storage change, negative = inhibition": "-1.51% (inactive)", "cell number change": -16.5},
      {"molecule": "NC(=O)CCCc1nc(-c2ccccc2Cl)no1", "lipid storage change, negative = inhibition": "-1.99% (inactive)", "cell number change": -20.4},
      {"molecule": "CCc1cc(=O)oc2cc(C)cc(OC(C)C(=O)NC3CC(C)(C)NC(C)(C)C3)c12", "note": "(configuration not stated)", "outcome": "inactive", "cell number change": 17.3},
      {"molecule": "CCOC(=O)c1ccc(NC(=S)N2CCCC(C)C2)cc1", "note": "(configuration not stated)", "lipid storage change, negative = inhibition": "-12.9% (inactive)", "cell number change": 4.19},
      {"molecule": "COc1cccc(C2/C(=C(/O)c3ccc(F)cc3)C(=O)C(=O)N2CCN(C)C)c1", "note": "(configuration not stated)", "lipid storage change, negative = inhibition": "0.584% (inactive)", "cell number change": 5.93},
      {"molecule": "O=C(NC1CCCCC1)c1ccc2c(c1)OCO2", "lipid storage change, negative = inhibition": "3.69% (inactive)", "cell number change": 1.32},
      {"molecule": "Cc1oc(/N=C/c2cccc([N+](=O)[O-])c2)c(C#N)c1C", "Potency": "16.4 µM (active)", "cell number change": -19.3},
      {"molecule": "CC(C)Oc1ccc(C(=O)Nc2c3c(nn2C(C)(C)C)CS(=O)(=O)C3)cc1", "lipid storage change, negative = inhibition": "-14.1% (inactive)"},
      {"molecule": "Cc1cc(C(=O)N2CCCC(C(=O)c3ccc4ccccc4c3)C2)n(C)n1", "note": "(configuration not stated)", "Potency": "25.9 µM (active)", "cell number change": -14.9},
      {"molecule": "COc1ccc2[nH]cc(CCNC(=O)Cc3ccc(F)cc3)c2c1", "lipid storage change, negative = inhibition": "20.2% (inactive)"},
      {"molecule": "Cc1cc(C)n2nc(C(=O)OCC(=O)NNC(=O)c3ccc(Cl)cc3)nc2n1", "lipid storage change, negative = inhibition": "-21.1% (inactive)", "cell number change": -14.4},
      {"molecule": "O=C(/C=C/c1ccc([N+](=O)[O-])cc1)c1cccs1", "lipid storage change, negative = inhibition": "7.23% (inactive)", "cell number change": 1.74},
      {"molecule": "COc1ccc(CNC(=O)CCNS(=O)(=O)c2ccc3c(c2)oc(=O)n3C)cc1", "outcome": "inactive"},
      {"molecule": "Cc1nnsc1C(=O)N1CCN(c2ccc(F)cc2)CC1", "lipid storage change, negative = inhibition": "-2.21% (inactive)", "cell number change": 6.97},
      {"molecule": "CCCCOc1ccc(C(O)(CCN2CCOCC2)c2ccccc2)cc1", "note": "(configuration not stated)", "outcome": "inactive", "cell number change": -14.2},
      {"molecule": "CCn1c(=O)n(CC)c2cc(N3CCCC3)c(NC(=O)c3ccc(C)cc3)cc21", "outcome": "inactive", "cell number change": -23.8},
      {"molecule": "Cc1cc2oc(C(=O)N3CCN(CCc4ccccn4)CC3)c(C)c2cc1C", "outcome": "inactive"},
      {"molecule": "O=C(CSc1nnc(-c2ccccc2)o1)NC1CC1", "outcome": "inactive", "cell number change": -4.73}
    ]}
  ]
}
